An excerpt weighted towards active compounds, which were near 28% of everything screened.
CD11b adhes enh – increases human CD11b/CD18 adhesion to fibrinogen; P05107+P11215; K562 CD11b/CD18 adhesion to fibrinogen, ATPlite luminescence; activation, % at 10 µM; hit rate 0.07% among 93,000;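 active = 10 µM primary screen giving 50% or more activity, confirmed by 40% or more on retest at that dose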
Mac1 fbg inh – blocks human CD11b/CD18 adhesion to fibrinogen; P05107+P11215; K562 CD11b/CD18 adhesion to fibrinogen, ATPlite luminescence; Mn2+ added to activate the integrin; inhibition, % at 10 µM; hit rate 0.54% among 93,000; AID 1497;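 active = primary inhibition of 50% or more at 10 µM, then 40% or more on retest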
CYP2C19 act – cytochrome P450 2C19 (human) activation. recombinant CYP2C19, luciferin-H EGE luminescence; stronger effect = higher value; 0 = fully inhibited enzyme, 1 = untreated enzyme. activation factor at 5 µM. 96,000 tested, under 10 active;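 active = activation factor of at least 2 at 5 µM in the primary screen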
CYP2C19 inh – human CYP2C19 inhibition. P33261. CYP2C19 Supersomes, luciferin-H EGE luminescence, 30 min. inhibition, % at 5 µM. hit rate 21% among 96,000. AID 778;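 active = CYP2C19 inhibition above a set limit at 5 µM in the primary screen, cut at about 50% in these data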
CYP2C9 activ – increases human cytochrome P450 2C9 activity; recombinant CYP2C9, luciferin-H conversion, luminescence; stronger effect = higher value; factor 1 = untreated enzyme, 0 = blocked; activation factor at 5 µM; hit rate 1.4% among 96,000;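 active = activation factor of 2 or more for CYP2C9 at a 5 µM dose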
Target sequence (P11712 whole entry, looked up): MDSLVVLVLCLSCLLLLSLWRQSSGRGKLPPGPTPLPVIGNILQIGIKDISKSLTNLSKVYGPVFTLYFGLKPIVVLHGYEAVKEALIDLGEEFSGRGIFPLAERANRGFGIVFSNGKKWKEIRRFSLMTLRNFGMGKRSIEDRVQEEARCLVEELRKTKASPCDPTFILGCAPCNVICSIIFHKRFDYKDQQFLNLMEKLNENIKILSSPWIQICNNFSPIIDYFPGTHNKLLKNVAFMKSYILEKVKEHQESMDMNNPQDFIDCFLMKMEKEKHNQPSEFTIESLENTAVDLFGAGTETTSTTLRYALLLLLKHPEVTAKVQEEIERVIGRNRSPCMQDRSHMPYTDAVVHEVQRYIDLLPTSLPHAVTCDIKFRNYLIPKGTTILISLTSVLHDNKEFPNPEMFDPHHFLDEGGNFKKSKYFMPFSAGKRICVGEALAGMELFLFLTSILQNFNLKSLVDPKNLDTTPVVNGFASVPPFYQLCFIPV
CYP2C9 inhib – blocks human cytochrome P450 2C9; hit rate 20% among 96,000; CYP2C9 Supersomes, luciferin-H conversion, luminescence; P11712; inhibition, % at 5 µM;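 active = blocking of liver enzyme CYP2C9 beyond about 50% at 5 µM, limit read from the data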
Each line names hits and unclear results; the compound was inactive in the other large screens.

CCN1CCN(C(c2cccs2)C(C)NC(=O)c2ccccc2F)CC1 (stereo unspecified)	CYP2C9 inhib 59.1
COC(=O)c1ccccc1NC(=O)C1CCCN(S(=O)(=O)c2ccc(F)cc2)C1 (stereo unspecified)	CYP2C19 inh 90.3, CYP2C9 inhib 79.7
O=C(CN(C(=O)C1CSC(=O)C1)c1ccccc1F)NCc1ccc2c(c1)OCO2 (stereo unspecified)	CYP2C19 inh 87
CCSc1nc2c(c(=O)[nH]1)C(c1ccncc1)C(C(=O)OC(C)C)=C(C)N2 (stereo unspecified)	CYP2C19 inh 89.8, CYP2C9 inhib 56.6
O=C(COc1ccc(/C=N/NC(=O)c2cc3ccccc3o2)cc1Br)Nc1ccccc1	none (no result: CD11b adhes enh, Mac1 fbg inh)
O=C(C1CCCN(S(=O)(=O)c2cccc3nsnc23)C1)N1CCN(c2ccccn2)CC1 (stereo unspecified)	CYP2C9 inhib 75.6
O=C(CCSc1nnc2scc(-c3ccccc3)n12)Nc1nc(-c2ccccc2)ns1	none
Cc1nnc(SCC(=O)Nc2nccs2)[nH]c1=O	none (no result: CD11b adhes enh, Mac1 fbg inh)
COc1ccccc1CN=Cc1[nH]c2ccc(Br)c(Cl)c2c1O	CYP2C19 inh 84.8, CYP2C9 inhib 73.3
COc1ccc2[nH]c(C(=O)O)c(CCC(=O)O)c2c1	none
COc1ccccc1/C=N/N(C(C)=O)c1nc(-c2ccc(F)cc2)cs1	none
O=C(Nn1c(-c2ccccc2)nc2ccccc2c1=O)C1CCC1	none
Cc1cccc(NC(=O)CCc2ccc(C)o2)c1	CYP2C19 inh 90
Cc1ccccc1-n1c(SCc2cccc(F)c2)nc2[nH]ncc2c1=O	none (no result: CYP2C19 act, CYP2C19 inh, CYP2C9 activ, CYP2C9 inhib)
COC(=O)CC(NC(=O)c1ccco1)c1cccc2ccccc12 (stereo unspecified)	CYP2C19 inh 63.5
CN(C)c1cccc(NC(=O)CCc2ccccc2)c1	CYP2C19 inh 95
CCCc1nc(S(=O)(=O)Cc2ccc(Cl)cc2Cl)n[nH]1	CYP2C19 inh 73
COc1cc(NC(=O)COc2cccc(OC)c2)cc(OC)c1	CYP2C19 inh 87.8
COCCNC(=O)C(C)OC(=O)c1cc2sccc2n1C (stereo unspecified)	none
COc1ccc(NC(=O)c2cncc(Br)c2)c(S(=O)(=O)N2CCOCC2)c1	CYP2C19 inh 55.3
O=C(NCCc1ccccc1)c1ccccc1NS(=O)(=O)N1CCCC1	CYP2C19 inh 89.4, CYP2C9 inhib 86.1
O=C(CSc1nnc(CNC(=O)c2cccs2)o1)NC1CCCCC1	none
CC(=O)Oc1ccccc1C(=O)Oc1ccc(/C=N/n2cnnc2)cc1	CYP2C9 inhib 95.0
COCc1[nH][nH]c(=O)c1C=Nc1ccc(Oc2ccccc2)cc1	CYP2C19 inh 66
CCCC(=O)Nc1ccc2oc(-c3ccncc3)nc2c1	CYP2C19 inh 56, CYP2C9 inhib 78
CCOC(=O)c1ccccc1NC(=O)COc1cc(=O)n(CC)c2ccccc12	CYP2C19 inh 80.1, CYP2C9 inhib 81.3
CC1CCC(N2CCN(c3ncccn3)CC2)C1 (stereo unspecified)	none
CCOc1ccc(CNC(=S)N/N=C/c2ccncc2)cc1	none (no result: CYP2C19 act, CYP2C19 inh, CYP2C9 activ, CYP2C9 inhib)
Cc1cc(NS(=O)(=O)Cc2ccccc2)no1	none
CC1(C)Cc2ccccc2-c2n[nH]c(=S)n21	CYP2C9 inhib 53
Cc1[nH]c(=O)[nH]c(=O)c1/C=C/C(=O)OCC(C)C	none (no result: CYP2C19 act, CYP2C19 inh, CYP2C9 activ, CYP2C9 inhib)
CCn1c(SCC(=O)c2cc(OC)ccc2OC)nc2c1c(=O)n(C)c(=O)n2C	none
CO/N=C(/CS(=O)c1ccc(Br)cc1)c1ccc(OC)cc1 (stereo unspecified)	CYP2C19 inh 100, CYP2C9 inhib 88
COc1ccc(C(=O)O/N=C(/C)c2cccs2)cc1	Mac1 fbg inh 71, CYP2C9 inhib 91
O=C(c1cnccn1)N1CCN(C/C=C/c2ccccc2)CC1	none
COc1cc(/C=N/n2cnnc2)ccc1OC(=O)c1ccncc1	none
COC(=O)[C@H](CCSC)NC(=O)Nc1ccc(C)c(C)c1	CYP2C19 inh 62
Cc1cc(=O)n2nc(N3CCC(C(=O)NCc4cccnc4)CC3)sc2n1	none
CN1C(=O)c2ccccc2C(C(=O)O)C1c1cn(C)c2ccccc12 (stereo unspecified)	none (no result: CD11b adhes enh, Mac1 fbg inh)
CCc1cc2c(=O)n(-c3ccccc3)c(=S)[nH]c2s1	none (no result: CD11b adhes enh, Mac1 fbg inh)
Cc1ccc(C(=O)c2c[nH]c(C(=O)NCc3cccnc3)c2)cc1	none
O=c1c2c(n3nnnc3n1Cc1ccccc1)-c1ccccc1CC21CCCC1	CYP2C9 inhib 72.3
Cc1ccc(S(=O)(=O)CC#CCOC(=O)c2ccc([N+](=O)[O-])cc2)cc1	none (no result: CD11b adhes enh, Mac1 fbg inh)
CC(C)[C@H](NC(=O)NCCc1ccc(Cl)cc1)C(=O)O	none
CCOc1ccc(CCNC(=O)Cn2c(-c3nonc3N)nc3ccccc32)cc1OCC	CYP2C9 inhib 69.6
Cc1cccc(-n2ncc3c(NC(C)C)ncnc32)c1	none

Source: PubChem BioAssay
